# Experimental data: PubChem BioAssay (NCI)
# Compounds without any hit were thinned out: in the full panel of roughly 83,000, 20% have a hit.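 How to read the values: 0–100, growth inhibition (40 = 60% inhibited); 0, no net growth; -100 to 0, cell death (-40 = 40% of starting cells died; -100 = all dead).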 Values without a mark were called inactive. Active and inactive are the calls of the source. How the source made its calls: active means growth percent below 10; inactive means the rest.
# Experiments:
# Assay in all cases: NCI-60 one-dose screen, 48 h (100 = growth as untreated, 0 = no growth, -100 = all killed)
# Settings in all cases: 10 µM unless noted
# SR leukemia = test system: SR leukemia
# RPMI-8226 leukemia = test system: RPMI-8226 leukemia
# OVCAR-8 ovarian = test system: OVCAR-8 ovarian
# OVCAR-5 ovarian = test system: OVCAR-5 ovarian
# OVCAR-4 ovarian = test system: OVCAR-4 ovarian
# SK-OV-3 ovarian = test system: SK-OV-3 ovarian
# IGROV1 ovarian = test system: IGROV1 ovarian
# OVCAR-3 ovarian = test system: OVCAR-3 ovarian
# HS 578T breast = test system: HS 578T breast
# NCI/ADR-RES ovarian = test system: NCI/ADR-RES ovarian
SMILES,growth (SR leukemia),growth (RPMI-8226 leukemia),growth (OVCAR-8 ovarian),growth (OVCAR-5 ovarian),growth (OVCAR-4 ovarian),growth (SK-OV-3 ovarian),growth (IGROV1 ovarian),growth (OVCAR-3 ovarian),growth (HS 578T breast),growth (NCI/ADR-RES ovarian)
Clc1ccc(I)c2ccccc12,102%,104%,102%,107%,107%,103%,107%,108%,98.9%,109%
CCC(CCCN1C(=O)c2ccccc2C1=O)Nc1cc(OC)cc2c(C)ccnc12 (stereo not given),54.9%,96%,98.7%,99.9%,73.8%,100%,137%,99.1%,86.7%,121%
Cc1ccc(C(C)C)c(OCc2ccc(C(=O)N/N=C/c3cccc(O)c3O)cc2)c1,9.44% (active),28.8%,23.7%,70.3%,27.8%,66.1%,40.8%,20.4%,76.8%,1.46% (active)
O=C1/C(=N\c2cc(=O)[nH]n2S(=O)(=O)c2ccccc2)Nc2ccccc21,89.7%,95.2%,102%,105%,98.4%,105%,100%,104%,91%,101%
C=CCC(CCC(CC=C)C(=O)OCC)C(=O)OCC (stereo not given),86.7%,101%,95.2%,106%,102%,107%,102%,115%,107%,109%
Clc1ccc(N/N=C/c2ccccn2)nc1,6.32% (active),26.3%,18.1%,30.3%,6.01% (active),27.2%,11.2%,22.3%,60.1%,-1.35% (active)
Cc1nn(-c2ccccc2)c(N)c1N=C1NC(=O)/C(=C/c2ccc(Cl)cc2)S1,34.1%,49.5%,91.6%,86.6%,75.2%,88%,104%,68.8%,93.1%,92.2%
COc1ccc(-c2nc(SCC(C)C)nc(Nc3ccc([N+](=O)[O-])cc3)c2C#N)cc1,54.4%,93.9%,93.4%,106%,37.5%,99.2%,94.3%,81.5%,90.4%,101%
Brc1c(-c2ccncc2)nc2n1CCS2,52.9%,60.2%,94.6%,102%,109%,116%,0.69% (active),97.6%,117%,107%
CCOC(=O)c1c2c(cn1Cc1ccccc1)-c1oncc1CC2,91.8%,100%,84.9%,88.3%,104%,109%,101%,103%,91.9%,98.3%
CCOC(=O)C1=C(C(F)(F)F)NC(=S)NC1CN1C(=O)c2ccccc2C1=O (stereo not given),-89% (active),68.5%,116%,95.7%,117%,117%,104%,108%,109%,112%
N=C(N)c1ccc(-c2ccc(-c3ccc(F)cc3)s2)cc1,-24.2% (active),-55.5% (active),-28.4% (active),-87.4% (active),-70.8% (active),-80% (active),-69.8% (active),-92.4% (active),-59.4% (active),-77.1% (active)
[N-]=[N+]=Nc1ncc(-c2ccc(C(F)(F)F)cc2)c(NC2CCCCCC2)n1,-21.8% [100 µM] (active),-21% [100 µM] (active),37.2% [100 µM],65% [100 µM],28.9% [100 µM],71.6% [100 µM],36.3% [100 µM],7.63% [100 µM] (active),52.3% [100 µM],43.7% [100 µM]
COc1ccc2c(c1)/C(=C1/S/C(=N/c3nnc(C)s3)NC1=O)C(=O)N2Cc1ccc(Br)cc1,55%,26.6%,38%,74.5%,40.1%,52.1%,40.9%,28.7%,47.8%,32.2%
